# Reference: the supplement of paper PMC6555819
# Assays:
# Assay in all cases: PBM binding z-score (relative to random genomic background probes); higher = stronger binding; sequences stand for … in GC…GCGATTGACAGCGTAGAATGAAGG
# [1] = tested on: PPARg:RXRa DBDmut IVT, anti-RXR (DBD mutation: RXRa K156A/R161A, NR concentration 270 nM, RXRa partner concentration 90 nM)
# Method in brief: (§1)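 Random background probes are the reference for binding z-scores. These scores derive from regression-normalized fluorescence on custom Agilent 4×180K protein-binding microarrays incubated 1 h with ligand-free nuclear receptor dimers. Binding was detected with antibodies against each partner (one per run).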
# [2] = tested on: PPARg:RXRa IVT, anti-PPARg (NR concentration 270 nM, RXRa partner concentration 90 nM)
# Method in brief: as §1
# [3] = tested on: PPARg DBDmut:RXRa IVT, anti-PPARg (DBD mutation: PPARg1 K132A/R137A, NR concentration 270 nM, RXRa partner concentration 90 nM)
# Method in brief: as §1
# [4] = tested on: PPARg DBDmut IVT, anti-PPARg (DBD mutation: PPARg1 K132A/R137A, NR concentration 270 nM)
# Method in brief: as §1
# [5] = tested on: PPARg homodimer (NR concentration 180 nM)
# Method in brief: as §1
# [6] = tested on: PXR:RXRa (NR concentration 270 nM, RXRa partner concentration 90 nM)
# Method in brief: as §1
# [7] = tested on: PXR homodimer (NR concentration 270 nM)
# Method in brief: as §1
# [8] = tested on: RARa:RXR (NR concentration 270 nM, RXRa partner concentration 90 nM)
# Method in brief: as §1
# [9] = tested on: RARa homodimer (NR concentration 270 nM)
# Method in brief: as §1
# [10] = tested on: RARb:RXRa (NR concentration 270 nM, RXRa partner concentration 90 nM)
# Method in brief: as §1
# [11] = tested on: RARb homodimer (NR concentration 270 nM)
# Method in brief: as §1
# [12] = tested on: RARg:RXRa (NR concentration 270 nM, RXRa partner concentration 90 nM)
# Method in brief: as §1
# [13] = tested on: RARg homodimer (NR concentration 270 nM)
# Method in brief: as §1
# [14] = tested on: RXRa DBDmut IVT, anti-RXR (DBD mutation: RXRa K156A/R161A, NR concentration 90 nM)
# Method in brief: as §1
# [15] = tested on: RXRa homodimer (NR concentration 180 nM)
# Method in brief: as §1
# [16] = tested on: THRa:RXRa (NR concentration 90 nM, RXRa partner concentration 90 nM)
# Method in brief: as §1
# [17] = tested on: THRa homodimer (NR concentration 90 nM)
# Method in brief: as §1
# [18] = tested on: VDR homodimer (NR concentration 270 nM)
# Method in brief: as §1
# [19] = tested on: VDR:RXRa (NR concentration 270 nM, RXRa partner concentration 90 nM)
# Method in brief: as §1
Sequence,PBM binding z-score [1],PBM binding z-score [2],PBM binding z-score [3],PBM binding z-score [4],PBM binding z-score [5],PBM binding z-score [6],PBM binding z-score [7],PBM binding z-score [8],PBM binding z-score [9],PBM binding z-score [10],PBM binding z-score [11],PBM binding z-score [12],PBM binding z-score [13],PBM binding z-score [14],PBM binding z-score [15],PBM binding z-score [16],PBM binding z-score [17],PBM binding z-score [18],PBM binding z-score [19]
TCATATAGGTAATACAGGTGAAAGACGGCATCTA,4.17,3.37,1.39,1.69,1.42,0.845,0.764,1.34,1.85,0.786,0.66,0.945,0.86,1.52,1.38,0.85,0.434,0.471,–
AGACTGAGGTTACCAAAGATCAGGGAAACGCTTG,0.451,1.01,-0.133,-0.273,0.133,1.42,-0.0396,1.82,-0.111,2.08,0.774,2,1.59,0.709,2.5,2.7,0.552,0.497,–
GGAATGAGGGCAAGTTGATAGCAGAGTTTGATGG,4.98,3.82,1.16,-0.0155,1.37,1.05,1.87,0.695,0.0185,2.64,1.65,1.55,2.21,2.79,1.04,1.85,1.02,2.22,–
CATACAGGGCCAGCTAGGCCAGAGTAGGGACGGC,-0.75,-0.0426,-0.139,-0.903,-0.651,-0.993,-0.765,-0.772,-0.751,0.645,-0.0405,0.0438,0.566,-1.28,-0.173,-0.0247,-0.492,-0.491,–
AGGACGAGGGCACGCTGAGTTGATAGCAGAGTAG,2.52,2.08,-0.0685,-0.533,0.511,1.31,0.265,0.618,-0.58,2.68,1.36,1.76,2.67,2.23,1.51,1.88,0.162,1.51,–
AGTATGAGGTTATACGTAGATCAGGGAAGAAAGT,1.1,0.98,0.752,0.274,0.842,1.25,0.582,1.66,0.209,1.58,0.828,1.81,1.26,1.67,2.18,2.4,0.869,0.823,–
CCTACTGGGCAAAGGTCATTGATCAGTCAAAGCA,1.24,4.2,-0.384,-0.183,4.15,5.26,1.18,6.18,1.65,4.49,4.39,6.27,4.92,1.48,6.88,3.05,0.287,2.31,–
TGTCACAGTTCAAAGGTAACGTAAGTATCCACAC,0.227,2.78,1.49,1.01,0.48,3.67,0.969,4.07,-0.272,2.88,1.81,3.57,2.54,2.93,4.82,2.74,-0.0814,2.33,–
TCATATAGGTAAATAGGTGAAAGTCCGTAAGTTA,5.74,6.26,1.25,1.38,1.18,1.13,0.363,1.44,1.54,0.905,1.17,1.26,0.407,1.39,1.62,0.865,0.0399,0.337,–
CCTACTAGTTGACCATAAGGGCAACCGAAGCTCG,0.2,0.479,0.235,-0.627,1.22,0.406,0.317,0.81,1.01,1.39,1.92,0.922,0.714,0.0414,0.509,1.75,1.28,0.643,–
TCTAGCAGGCCGGAGGGTCACTCAAGAGGTACGG,0.524,-0.0805,-0.889,-1.31,0.278,0.98,-0.311,1.65,-0.429,1.74,2.33,2.01,1.52,0.00965,2.13,1.44,-0.391,0.104,–
CGAACTAGGGCATGAGTTGATAGCAAATGCCGAT,7.01,6.1,1.05,0.0296,-0.00514,-0.191,-0.257,0.155,-0.133,1.12,0.222,0.852,0.834,0.394,0.388,0.0506,-0.493,0.329,–
TCTAGTTGGTCAAGGGTCACACACTCGAAATGCG,2.52,5.1,1.64,0.978,4.73,4.32,0.895,5.98,2.83,3.94,4.19,5.29,4.87,1.59,6.31,3.13,1.47,2.76,–
TTACCAAGGAGAAGGTCGTTGATCCCTCTGTAGA,-0.339,-0.0762,-0.116,0.61,0.455,1.03,-0.292,1.34,-0.134,0.537,0.592,0.225,0.0485,-0.392,1.27,0.759,-0.096,0.372,–
ATATGTAGGTTACAGCCGGGTCATTCAGGCTATG,7.69,7.35,1.69,1.39,1.97,3.43,1.66,3.51,0.487,2.26,2.93,4.28,2.25,0.721,3.34,3.57,1.89,2.96,–
GCTATTAGTTGAAAGGGCAACCGCATGATTCTCG,0.567,1.26,-0.261,-0.166,1.06,0.577,0.17,1.39,0.567,1.71,1.73,1.4,1.04,0.935,1.29,0.332,-0.105,0.195,–
AGTCAAAGTTCACTAGCTAACGTAAGATTCAGCT,-0.129,1.99,0.927,0.426,1.85,3.57,1.99,2.79,0.935,4.56,3.22,4.66,5.41,4.14,3.53,1.4,-0.145,3.78,–
ACTAGTTGGTCAACTGAGGTCACACACAATTCGG,2.42,3.75,1.07,0.421,2.02,6,1.2,4.59,1.19,4.1,4.82,4.49,4.46,1.89,4.58,–,4.84,3.22,–
GCATATAGGTCATACAAGGTGAAAGTCCGATTGT,6.81,7.41,3.79,2.08,2.85,4.68,0.812,4.41,1.09,4.29,3.94,5.1,4.65,1.98,4.8,–,1.62,1.23,–
CGTCCAAGGTCAAAGGTCAGTGGAGAGATGACGG,3.88,5.79,1.38,0.543,4.78,7.21,1.94,8.88,2.17,6.16,5.56,8.71,8.02,4.1,10.1,–,2.93,4.05,–
GCATATAGGTTATACAAGGTGAAAGTCCGATTGT,4.93,4.04,0.859,0.875,1.26,2.26,0.302,2.49,0.937,1.6,1.57,1.7,1.41,0.657,1.79,–,1.27,0.435,–
TAGCCTAGGCCATTCAGGGGCCAGTATAGAAAGC,-0.752,0.1,-0.845,-0.806,-0.678,-0.717,-0.964,-0.354,-0.891,0.992,0.802,0.999,0.71,-0.81,-0.0459,–,-0.688,-0.441,–
CGCGAAAGGTCGGTTGAGGTGAGTATACGGATAA,0.0113,0.699,0.0036,-0.174,0.986,3.35,-0.075,3.62,0.138,3.08,2.23,2.88,2.61,0.708,2.44,–,1.65,0.652,–
CCTAGCAGGTCAATCTGGGTCACTCAAGGCTTGA,5.78,6.18,1.08,-0.626,2.33,5.31,0.0416,4.45,0.436,3.96,4.09,4.92,5.25,2.2,4.25,–,1.44,1.66,–
TTACCGAGGTGAGCTGAGGTCGTTGATCCAACTC,1.35,2.15,0.433,-0.145,-0.159,5.27,0.0419,2.36,-0.912,1.76,1.58,1.48,1.04,0.0413,1.7,–,1.88,1.73,–
ATATGTAGGTTAGCTGGGGTCATTCATACTAGGC,6.88,6.57,2.9,2.72,3.41,6.71,4.4,6.18,2.13,3.28,3.88,4.01,3.08,2.52,5.44,–,3.63,4.81,–
GCTAGTTGGTCAGTAAAAGGTAACACACCGGTCG,0.651,0.622,-0.712,0.0528,0.535,0.2,0.0944,0.372,0.548,1.03,1.31,0.845,0.741,0.148,0.462,–,0.175,0.0919,–
TAGCCGAGGTCAGATCGGGCCAGTATACGCTATA,0.468,2.23,0.311,-0.734,1.19,4.38,-0.437,3.81,-0.0454,4.42,3.62,5.06,5.59,2.66,4.74,–,1.32,2.08,4.26
TAGCCTAGGTCAGATCGGGTCAGTATACGCTATA,0.599,2.06,-0.409,0.264,0.633,4.16,-0.399,2.21,-0.275,3.55,3.56,3.77,4.62,-0.194,2.58,–,1.29,0.51,3.75
